Here are results for 55 molecules from ChEMBL document CHEMBL4513216, “Probing the Open Global Health Chemical Diversity Library for Multistage-Active Starting Points for Next-Generation Antimalarials” (ACS Infect Dis, 2020).

Out of some 69,000 compounds screened, about 8,600 (12%) showed an effect of 50% or more. Only a selection was taken, and strong results are over-represented in it overall.

For the assay, the system named is Plasmodium berghei. The assay can be described thus: Screen against P. berghei liver stage (PbLuc), transformed with Luciferase, at 10uM. It is filed as functional, HepG2. Particulars: tested at 10 uM.
In the case of `O=C(CCc1ccncc1)N1CCc2cc(Cl)cc(Cl)c2C1`, the INHIBITION was 49.7%.
On to `CC(C)OCCSCCn1nc2ccccn2c1=O`, for which the INHIBITION was 1.41%.
To `O=S(=O)(c1cccnc1)N1C[C@@H]2COC[C@]2(COCC2CC2)C1` belongs 65.1%; to `COc1cccc(OCC2CCCN(c3cc(C(N)=O)ccn3)C2)c1` (stereo not given), 40.7%; to `CS(=O)(=O)N1CCC2(CC1)CC(NCC1CC1)c1ccccc12` (stereo not given), 59.3%.
On to `CNC(=O)COc1c(F)cc(Br)cc1C(C)=O`, for which the INHIBITION is listed as 9.04%.
In the case of `NC(=O)NCC1CCCCN1Cc1nc(-c2ccco2)no1` (stereo not given), the INHIBITION came to -31.1%.
Next, `Cc1nn(C)c(C)c1C1CCCN1Cc1cccc(OCC(N)=O)c1` (stereo not given): 72.9%; `CCNC(=O)N1CCc2ccc(NC(=O)NCCOCC)cc21`: -26.8%; `c1nc2c(c(C3CCOC3)n1)CCN(Cc1ccoc1)CC2` (stereo not given): 12.1%.
Turning to `NS(=O)(=O)c1cc(C(=O)N2CCCCC2)cs1`, the INHIBITION came out at 30.7%.
To `CO[C@@H]1CC[C@H]2[C@H]1OCCN2S(=O)(=O)C1CC1` belongs -15.2%.
To `Cn1cc(C2CCCN2CCCn2c(=O)oc3ccccc32)cn1` (stereo not given) belongs 1.84%.
To `CC(=O)N[C@@H]1CN(S(=O)(=O)c2ccc(Cl)cc2)C[C@H]1O` belongs -0.232%.
Turning to `CCc1n[nH]c(C2CN(C(=O)Cc3cccs3)CCO2)n1` (stereo not given), the INHIBITION is on record as -33.7%.
As for `CCN1CCOCC2(CCCN(C(=O)c3cnccn3)C2)C1` (stereo not given), the INHIBITION is on record as -8.51%.
To `CCCc1nc(C)c(C(=O)NCCNc2ncccc2C#N)s1` belongs -24.2%; to `Cn1ccnc1CCC1CCCCN1Cc1cnc(N2CCCC2)nc1` (stereo not given), -25%; to `CN(C)[C@@H]1CCN(CC2CC2)[C@H]1Cc1cnn(C)c1`, 1.94%.
Next, `O=C(c1ccccc1)N1CCC2(CC1)CC(Oc1ccccc1)CO2` (stereo not given): 52%; `Cc1noc(C)c1-c1cccc(C2CCN(S(=O)(=O)N(C)C)CC2)n1`: 32.4%.
In the case of `CCOCCN1CCN(CCC(=O)N2CCCCC2)CC1C` (stereo not given), the INHIBITION turned out to be -10.1%.
Consider `CN(CCc1cccc2ccccc12)Cc1nc(N)nc(N(C)C)n1`, for which the INHIBITION stood at 90.3%.
To `Cc1cc(C(=O)NC(C)CC(=O)c2cccs2)n(C)n1` (stereo not given) belongs -18.8%; to `Cc1nc(C)n(CC2CCCN(Cc3nc(C4CC4)no3)C2)n1` (stereo not given), 60.6%.
Consider `COCCNC(=O)[C@H]1C[C@@H]2CCN(Cc3nccs3)C[C@H]2O1`, for which the INHIBITION came to 56.7%.
As to `CCn1ccnc1-c1nccn1-c1ccccc1CN1CCOCC1`, the INHIBITION came to 58.3%.
To `CNC(=O)CN1CC[C@H]2CN(C(=O)c3ccccc3F)C[C@H]2C1` belongs 19.4%.
To `Cc1nc(CCNC(Cc2ccncc2)C(F)(F)F)cs1` (stereo not given) belongs 59.3%; to `CC(C)c1nc2n(n1)CC(NCc1ccncc1)CC2` (stereo not given), 0.79%.
For the molecule `CC1CS(=O)(=O)CCN1CCCc1ccc(C(F)(F)F)cc1` (stereo not given), the INHIBITION stood at 10.1%.
Turning to `CC(C)(C)c1cc(C(=O)N2CCOC(c3cnccn3)C2)[nH]n1` (stereo not given), the INHIBITION is recorded as 12.15%.
As for `FC(F)(F)c1ccc2nc([C@H]3CCN(C4CCOCC4)C3)[nH]c2c1`, the INHIBITION came to 53%.
As for `CCc1cnc(C)nc1NCCSc1nnc(C)n1CC`, the INHIBITION was found to be 55.7%.
`Cc1nc(NCc2nncn2C2CC2)c2c(CC(C)C)csc2n1`: the INHIBITION is 45.4%.
To `COc1cc(CN2CCC3(CC(Nc4ccncn4)C3)C2)cc(OC)c1` (stereo not given) belongs 44.1%; to `Cc1ccsc1CNC(=O)N(C)Cc1cnn(C)c1`, -14.86%.
As for `COc1ccc(NC(=O)NCCCn2nc3ccccn3c2=O)cc1`, the INHIBITION was found to be 16.8%.
Turning to `CCOC(=O)CC1CCCCN1C(=O)c1cc(C)on1` (stereo not given), the INHIBITION worked out at 17.5%.
For the molecule `Cn1nc(-c2ccccc2)c(Br)c1C(=O)O`, the INHIBITION was determined as 36.9%.
Turning to `Cc1cnn(CC2CN(Cc3noc(C4CC4)n3)CCO2)c1` (stereo not given), the INHIBITION is -12.2%.
To `O=C(c1cncs1)N1CCOCC(Cc2ccccn2)C1` (stereo not given) belongs 13.94%; to `Cc1nnc2n1CCN(Cc1ncc(-c3ccc(F)cc3)o1)C2`, 46.1%.
On to `CNC(=O)[C@@H]1[C@@H](c2ccccc2)CN2CCN(Cc3ccccn3)C[C@H]12`, for which the INHIBITION was found to be 20%.
Consider `COc1cc(CCC(=O)N2CCC(c3cncc(C)n3)CC2)on1`, for which the INHIBITION was 14.85%.
In the case of `Cc1cc(N2CCN(C(=O)c3cnn(C(C)C)c3)CC2)nc(N)n1`, the INHIBITION is -2.73%.
Next, `CS(=O)(=O)N1CCc2nc(NC(=O)Nc3c(F)cccc3F)sc2C1`: 9.54%; `CC(C)c1noc(CCCC(=O)NC2CCS(=O)(=O)C2)n1` (stereo not given): -7.46%; `CCN(CC)C(=O)N1CCN(CCc2ccncc2)CC1`: 15.5%.
To `COC(=O)CC1CCN(C(=O)c2ccc(C)cc2)CC1` belongs 28.7%; to `O[C@H]1Cc2ccccc2[C@H]1Nc1ncccc1C(F)(F)F`, 56.3%.
Consider `CNc1cncc(C2CCCN2S(=O)(=O)c2ccc(F)cc2)n1` (stereo not given), for which the INHIBITION is listed as 35.2%.
Next, `CCS(=O)(=O)N1CC(c2nc(-c3cccs3)no2)C1`: 9.41%; `Cc1nccn1C1CCCN(C(=O)c2ccc3c(c2)CCC3)C1` (stereo not given): -0.96%.
`Nc1cc2c(nn1)CCN(C(=O)Cc1ccc3c(c1)CCO3)C2`: the INHIBITION is listed as 5.42%.
